Here are results for ten molecules from PubChem BioAssay (NCATS).

Assay [1] can be described thus: Cell Viability - BJ (AID 421; calls by dose curve;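 further: potency means the concentration at half of the fitted maximal effect; cells exposed to compound for 40 hours at 37 °C before readout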). The settings on record: BJ fibroblast viability, qHTS. The method, boiled down:
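Quantitative HTS: ATP depletion in BJ cells after 40 hr compound exposure in complete culture medium, detected with CellTiter-Glo; AC50 from standard Hill fits.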
(In general: Quantitative high-throughput screening tests each substance at several concentrations.)

In assay [2] the target is Mitogen-activated protein kinase 10 (Mus musculus) (UniProt Q61831). Briefly: JNK3 AlphaScreen Assay (AID 530; active means well fitted curve in either direction with a large enough effect, not every such curve was filed as active;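 further: kinase came from lysate of stimulated human HepG2 cells; signal reports phosphorylation of biotinylated GST-cJun 1-79 at Ser73 with 10 µM ATP; on the % scale 0 is the no-effect control and ±100 the full control effect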). The settings on record: JNK3 lysate, c-Jun phosphorylation; series mostly up to 11.4 µM. The method, boiled down: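 qHTS titrations with 15 min compound pre-incubation before adding ATP (10 uM final). Read-out: AlphaScreen of Ser73-phosphorylated biotin-GST-cJun using HepG2 lysate JNK3 activated by IL-1β and TNFα.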
For orientation: In Alpha technology, singlet oxygen from a donor bead excites a nearby acceptor bead.

A short description of assay [3]: Cell Viability - LYMP2-001 (AID 921).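 Further: 0% = DMSO only and full inhibition = tetraoctylammonium bromide control wells; nearly all actives have a fitted effect of over 70% in size.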 The conditions noted are these: LYMP2-001 lymphoblastoid cell viability; series mostly up to 92.2 µM. The method, boiled down: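 Human lymphoblastoid cells (Coriell), 2500 per well, were preincubated 5 hr at 37 C, then exposed to compounds in complete medium for 24 hr at 37 C. Cellular ATP was read by CellTiter-Glo luminescence; AC50 from Hill fits of concentration-response data.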

A short description of assay [4]: MultiTox-Fluor Cytotoxicity Assay - LYMP1-002 - Live Cells (AID 955).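 Further: cells exposed to compound for 16 hours; on the % scale 0 is the no-effect control and ±100 the full control effect.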 The conditions noted are these: LYMP1-002 lymphoblastoid live-cell protease fluorescence viability; series mostly up to 46.1 µM. The method, boiled down:
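Cells were seeded at 2500 per well and incubated 5 hr. Compounds were then added for 16 hr at 37 C, followed by MultiTox-Fluor reagent for 60 min at room temperature and fluorescence reading of viable-cell protease signal.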

Assay [5] is described as follows: Cell Viability - LYMP2-019 (AID 973).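 Further: 0% = DMSO alone and full effect = 92 µM tetraoctylammonium bromide; nearly all actives have a fitted effect of over 55% in size.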 The settings on record: LYMP2-019 lymphoblastoid cell line viability; series mostly up to 92.2 µM. The essentials: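 Cytotoxicity is scored as a concentration-dependent drop in cellular ATP after cells (2500/well) receive compound for 24 hr at 37 C. Tetraoctylammonium bromide serves as positive control.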
A short description of assay [6]: Cell Viability - LYMP2-025 (AID 976).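 Further: plate controls were DMSO only for no effect and tetraoctylammonium bromide control for full effect.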 The conditions noted are these: LYMP2-025 lymphoblastoid cell viability; series mostly up to 92.2 µM. The method, boiled down: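 Acute cytotoxicity is scored as a concentration-dependent fall in intracellular ATP, measured by luciferase luminescence, in human lymphoblastoid LYMP2-025 cells exposed to compound for 24 hours at 37 C. AC50 values come from standard Hill fits.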

A short description of assay [7]: Cell Viability - LYMP2-022 (AID 987).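 Further: 0% = DMSO alone and full effect = tetraoctylammonium bromide at 92 µM; nearly all actives have a fitted effect of over 55% in size.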 The conditions noted are these: LYMP2-022 lymphoblastoid cell viability; series mostly up to 92.2 µM. The method, boiled down: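 Cells were seeded at 2500 per well, rested 5 hr at 37 C, and treated with titrated compounds for 24 hr at 37 C. Cellular ATP was then quantified by luciferase luminescence, and AC50 values were derived from Hill-modelled concentration-response curves.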

Assay [8] addresses Glucocorticoid receptor (Homo sapiens) (UniProt P04150). Nature of the assay: qHTS assay for small molecule antagonists of glucocorticoid receptor signaling (AID 588533; active means well fitted inhibition curve with a large enough effect in the signal ratio, with a control signal flat, not every such curve was filed as active; the % refers to the signal ratio;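 further: cells stimulated with 2 nM dexamethasone as agonist; on the % scale 0 is the no-effect control and ±100 the full control effect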). The settings on record: HeLa MMTV-bla, GRE beta-lactamase ratio, antagonist mode, 18 h; series mostly up to 76.8 µM. The method, boiled down:
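Antagonist-mode qHTS: compound titrations added to GRE-bla HeLa cells, then dexamethasone 2 nM final; 18 h, 37 C. CCF4 FRET fluorescence normalized to dexamethasone and DMSO; IC50 from Hill fit.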

The nature of assay [9]: qHTS assay for small molecule antagonists of peroxisome proliferator-activated receptor delta signaling (AID 588535).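 Further: cells co-treated with a PPAR-delta agonist as stimulator during compound exposure.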 The settings on record: HEK293T PPARd-UAS-bla, beta-lactamase FRET ratio, 18 h; 460 nm channel. The method, boiled down: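 Titrations were run on PPAR-delta-UAS-bla HEK293T cells in charcoal/dextran-stripped serum, incubated 18 h at 37 C. CCF4 fluorescence (460/530 nm) after 2 h RT; Hill equation yields IC50 and maximal response.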

Assay [10] deals with Peroxisome proliferator-activated receptor gamma (Homo sapiens) (UniProt P37231). Nature of the assay: qHTS assay for small molecule antagonists of peroxisome proliferator-activated receptor gamma signaling (AID 588537; active means well fitted inhibition curve with a large enough effect in the signal ratio, with a control signal flat, not every such curve was filed as active; the % refers to the signal ratio;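 further: reporter cells co-stimulated with 50 nM rosiglitazone agonist during compound treatment; % of control where 0% means no effect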). The conditions noted are these: HEK293 PPARg-UAS-bla, beta-lactamase ratio, antagonist mode; series mostly up to 76.8 µM. The method, boiled down:
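Antagonist-mode β-lactamase reporter screen run as a titration series. HEK293 PPARγ-UAS-bla cells are stimulated with rosiglitazone (50 nM final) for 16 h, then CCF4 is read at 460/530 nm. Data are scaled between DMSO and rosiglitazone and fitted to the Hill equation.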

The target of assay [11] is Thyroid hormone receptor beta (Homo sapiens) (UniProt P10828). Nature of the assay: qHTS assay for small molecule antagonists of thyroid hormone receptor beta signaling (AID 588547; active means well fitted inhibition curve with a large enough effect in the signal ratio, with a control signal flat, not every such curve was filed as active; the % refers to the signal ratio;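 further: cells stimulated with 0.4 nM T3 agonist during compound exposure; on the % scale 0 is the no-effect control and ±100 the full control effect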). The settings on record: TR-UAS-bla HEK293, beta-lactamase ratio, antagonist mode, 18 h. The method, boiled down: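 Inhibition of T3-driven (0.4nM final) beta-lactamase reporter activity was measured over 0.59 nM to 92 uM compound after 18 h at 37 C. The cells were GripTite HEK293 TR-UAS-bla in charcoal/dextran-stripped serum, with CCF4 ratio read-out and IC50 from Hill fits.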
Sequence of Thyroid hormone receptor beta (Homo sapiens) (P10828 whole entry, looked up): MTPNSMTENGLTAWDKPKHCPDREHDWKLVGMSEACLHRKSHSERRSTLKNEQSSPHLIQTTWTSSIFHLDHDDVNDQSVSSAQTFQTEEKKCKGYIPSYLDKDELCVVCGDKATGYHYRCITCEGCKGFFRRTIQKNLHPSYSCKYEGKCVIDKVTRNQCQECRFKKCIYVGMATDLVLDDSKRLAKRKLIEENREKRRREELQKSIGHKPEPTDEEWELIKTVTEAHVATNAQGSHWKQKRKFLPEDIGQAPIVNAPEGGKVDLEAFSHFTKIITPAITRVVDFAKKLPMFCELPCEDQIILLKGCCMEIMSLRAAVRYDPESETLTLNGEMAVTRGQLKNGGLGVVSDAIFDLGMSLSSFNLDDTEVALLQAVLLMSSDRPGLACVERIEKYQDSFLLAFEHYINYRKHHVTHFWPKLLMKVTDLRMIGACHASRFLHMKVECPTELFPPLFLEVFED

Assay [12] has as its target Voltage-gated inwardly rectifying potassium channel KCNH2 (Homo sapiens) (UniProt Q12809). Briefly: qHTS Assay for Small Molecule Inhibitors of the Human hERG Channel Activity (AID 588834).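 Further: top concentration of the series differs between compounds; on the % scale 0 is the no-effect control and ±100 the full control effect; lower thallium flux fluorescence means stronger hERG block; nearly all actives have a fitted effect of over 50% in size.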 The conditions noted are these: U2OS BacMam hERG, FluxOR thallium flux fluorescence; series mostly up to 92.2 µM. The essentials:
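In hERG-transduced U2OS cells, dye-loaded for 1 hr at room temperature in dark, test compounds incubated 10 min at 37 °C before thallium stimulation. AC50 values derived by Hill modelling of concentration-response.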

Assay [13] can be described thus: MultiTox-Fluor Cytotoxicity Assay - LYMP1-001 - Live Cells (AID 947).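 Further: 0% = DMSO only and full inhibition = tetraoctylammonium bromide control.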 The settings on record: LYMP1-001 lymphoblastoid cells, live-cell protease fluorescence viability; series mostly up to 92.2 µM.
A short description of assay [14]: Cell Viability - LYMP1-003 - Assay at 40 hr (AID 964). Further: on the % scale 0 is the no-effect control and ±100 the full control effect; nearly all actives have a fitted effect of over 60% in size. The conditions noted are these: LYMP1-003 lymphoblastoid viability; series mostly up to 92.2 µM. The method, boiled down: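 Luminescent ATP signal (CellTiter-Glo) served as the viability read-out after 40 hr compound treatment of human lymphoblastoid LYMP1-003 cells at 37 C. Decreases in ATP were fitted with the Hill equation to give AC50.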

The nature of assay [15]: Cell Viability - LYMP2-023 (AID 975).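 Further: cellular ATP measured by luciferase luminescence as viability proxy; plate controls were DMSO only for no effect and 92 µM tetraoctylammonium bromide control for full effect; nearly all actives have a fitted effect of over 55% in size.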 The settings on record: LYMP2-023 lymphoblastoid cell viability; series mostly up to 92.2 µM. The essentials:
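Steps: seed 2500 human lymphoblastoid cells per well, incubate 5 hr at 37 C, add compound for 24 hr at 37 C, add CellTiter-Glo, hold 30 min at room temperature, read luminescence. AC50 derived by Hill modelling.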

Assay [16] can be described thus: Cell Viability - LYMP2-007 (AID 979).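 Further: cells exposed to compound for 24 h before reading; 0% = DMSO only and the negative end = 92 µM tetraoctylammonium bromide; nearly all actives have a fitted effect of over 60% in size.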 The settings on record: LYMP2-007 lymphoblastoid cell viability; series mostly up to 92.2 µM. The method, boiled down: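 Cells are seeded at 2500 per well and rested 5 hr. Compounds are then added over a concentration series for 24 hr at 37 C. CellTiter-Glo is added for 30 min at room temperature before luminescence reading.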

The target of assay [17] is Glucocorticoid receptor (Homo sapiens) (UniProt P04150). Briefly: qHTS assay for small molecule agonists of glucocorticoid receptor signaling (AID 588532; active means well fitted curve in the direction sought with a large enough effect in the signal ratio, with a control signal flat; the % refers to the signal ratio;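 further: 100% = dexamethasone at 0.1 µM and 0% = DMSO only wells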). The settings on record: HeLa MMTV-bla, beta-lactamase ratio, agonist, 18 h; stronger effect = higher value; percent of dexamethasone control, DMSO zero. The essentials: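 Quantitative HTS using CellSensor MMTV-bla HeLa cells in charcoal/dextran-treated serum; compounds tested up to 92 uM. After 18 h at 37 C, CCF4 dye reported reporter induction.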
Sequence of Glucocorticoid receptor (Homo sapiens) (P04150 whole entry, looked up): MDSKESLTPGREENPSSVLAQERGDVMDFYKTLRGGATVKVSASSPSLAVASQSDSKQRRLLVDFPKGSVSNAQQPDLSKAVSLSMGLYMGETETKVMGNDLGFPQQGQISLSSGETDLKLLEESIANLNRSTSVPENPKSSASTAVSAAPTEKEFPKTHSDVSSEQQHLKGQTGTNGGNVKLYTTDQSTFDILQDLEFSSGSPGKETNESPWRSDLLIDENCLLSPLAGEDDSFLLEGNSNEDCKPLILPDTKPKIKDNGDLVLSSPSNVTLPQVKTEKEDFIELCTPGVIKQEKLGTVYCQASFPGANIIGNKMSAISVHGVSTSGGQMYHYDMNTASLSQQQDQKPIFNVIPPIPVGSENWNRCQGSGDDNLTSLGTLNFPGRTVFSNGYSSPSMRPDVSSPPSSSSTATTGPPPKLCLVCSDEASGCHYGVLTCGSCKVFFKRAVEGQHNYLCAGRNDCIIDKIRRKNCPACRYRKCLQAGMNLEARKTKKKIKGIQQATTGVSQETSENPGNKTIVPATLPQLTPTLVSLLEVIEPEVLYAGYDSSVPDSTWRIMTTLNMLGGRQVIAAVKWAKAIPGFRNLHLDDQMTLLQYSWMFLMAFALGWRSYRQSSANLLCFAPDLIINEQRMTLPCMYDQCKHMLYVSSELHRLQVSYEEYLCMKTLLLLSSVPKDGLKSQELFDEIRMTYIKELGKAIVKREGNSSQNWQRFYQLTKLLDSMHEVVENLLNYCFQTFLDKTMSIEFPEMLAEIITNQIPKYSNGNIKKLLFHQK

Assay [18] is described as follows: Cell Viability - SK-N-SH (AID 435; calls by dose curve;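 further: potency means the concentration at half of the fitted maximal effect; compound exposure lasted 40 h at 37 °C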). The conditions noted are these: SK-N-SH neuroblastoma cell viability qHTS. The method, boiled down:
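SK-N-SH human neuroblastoma cells (1500/well) were exposed to compounds in complete medium for 40 h at 37 °C, and intracellular ATP was then measured by CellTiter-Glo luminescence. AC50 was taken from Hill fits, normalized to DMSO and 100 uM tamoxifen.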

Assay [19] in a line: Cell Viability - LYMP2-018 (AID 985).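 Further: compound exposure lasted 24 hr at 37 °C; plate controls were DMSO only for no effect and tetraoctylammonium bromide at 92 µM for full effect; nearly all actives have a fitted effect of over 50% in size.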 The conditions noted are these: LYMP2-018 lymphoblastoid cells, viability (qHTS); series mostly up to 92.2 µM. The method, boiled down:
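Seed 2500 lymphoblastoid cells per well, incubate 5 hr at 37 C, add compound and incubate 24 hr at 37 C, add CellTiter-Glo, wait 30 min at room temperature, then read luminescence.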

The target of assay [20] is Bile acid receptor (Homo sapiens) (UniProt Q96RI1). Briefly: qHTS assay for small molecule antagonists of farnesoid X receptor signaling (AID 588526; calls by dose curve; further: on the % scale 0 is the no-effect control and ±100 the full control effect). The conditions noted are these: HEK293T FXR-UAS-bla, beta-lactamase ratio, antagonist mode; series mostly up to 76.7 µM. The method, boiled down: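 Beta-lactamase reporter antagonist mode: HEK293T FXR-UAS-bla cells, titrated compound, CDCA stimulation, 16 h 37 C, CCF4 dye 2 h RT. Data normalized to CDCA 50 uM and DMSO; Hill-fit IC50.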
Sequence of Bile acid receptor (Homo sapiens) (Q96RI1 whole entry, looked up): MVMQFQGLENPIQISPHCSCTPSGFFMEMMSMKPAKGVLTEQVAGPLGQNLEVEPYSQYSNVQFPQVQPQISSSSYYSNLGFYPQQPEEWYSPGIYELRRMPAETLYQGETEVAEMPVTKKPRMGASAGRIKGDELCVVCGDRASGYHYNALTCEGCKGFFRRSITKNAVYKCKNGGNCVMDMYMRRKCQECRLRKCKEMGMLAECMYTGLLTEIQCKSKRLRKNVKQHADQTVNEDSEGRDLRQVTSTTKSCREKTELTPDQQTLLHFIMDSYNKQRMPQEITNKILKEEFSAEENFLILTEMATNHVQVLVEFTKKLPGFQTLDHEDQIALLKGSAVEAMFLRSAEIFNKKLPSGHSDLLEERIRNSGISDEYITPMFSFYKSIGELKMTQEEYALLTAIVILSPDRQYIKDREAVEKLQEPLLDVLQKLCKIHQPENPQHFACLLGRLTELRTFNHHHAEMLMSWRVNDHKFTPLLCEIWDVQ

Structures are written as SMILES. Where “and” joins values, the source holds several entries; their conditions need not be identical. Equal values may be shown once. Results filed as inconclusive are left out. Calls of active or inactive are those of the source. Unless noted, the call rests on the fitted dose curve; in most records, active means well fitted curve in the direction sought with a large enough effect; inconclusive means small, poorly fitted or top-dose-only effect, or another doubt; inactive means no such curve, though single readings can be large; an effect the other way counts as inactive or inconclusive.

Sequence of Peroxisome proliferator-activated receptor gamma (Homo sapiens) (P37231 whole entry, looked up): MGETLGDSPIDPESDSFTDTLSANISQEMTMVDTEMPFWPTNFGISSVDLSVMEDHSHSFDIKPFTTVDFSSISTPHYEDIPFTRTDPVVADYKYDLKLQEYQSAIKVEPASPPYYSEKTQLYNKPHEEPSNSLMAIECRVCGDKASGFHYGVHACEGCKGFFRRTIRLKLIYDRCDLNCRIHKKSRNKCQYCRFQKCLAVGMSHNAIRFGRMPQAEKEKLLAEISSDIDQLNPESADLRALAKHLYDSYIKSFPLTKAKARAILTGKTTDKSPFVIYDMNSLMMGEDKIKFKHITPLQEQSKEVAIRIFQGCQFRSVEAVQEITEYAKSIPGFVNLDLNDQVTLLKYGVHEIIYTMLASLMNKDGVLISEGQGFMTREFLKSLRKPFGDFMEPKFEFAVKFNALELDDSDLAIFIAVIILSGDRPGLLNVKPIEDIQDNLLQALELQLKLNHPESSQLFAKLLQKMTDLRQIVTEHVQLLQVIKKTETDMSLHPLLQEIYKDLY
Sequence of Voltage-gated inwardly rectifying potassium channel KCNH2 (Homo sapiens) (Q12809 whole entry, looked up): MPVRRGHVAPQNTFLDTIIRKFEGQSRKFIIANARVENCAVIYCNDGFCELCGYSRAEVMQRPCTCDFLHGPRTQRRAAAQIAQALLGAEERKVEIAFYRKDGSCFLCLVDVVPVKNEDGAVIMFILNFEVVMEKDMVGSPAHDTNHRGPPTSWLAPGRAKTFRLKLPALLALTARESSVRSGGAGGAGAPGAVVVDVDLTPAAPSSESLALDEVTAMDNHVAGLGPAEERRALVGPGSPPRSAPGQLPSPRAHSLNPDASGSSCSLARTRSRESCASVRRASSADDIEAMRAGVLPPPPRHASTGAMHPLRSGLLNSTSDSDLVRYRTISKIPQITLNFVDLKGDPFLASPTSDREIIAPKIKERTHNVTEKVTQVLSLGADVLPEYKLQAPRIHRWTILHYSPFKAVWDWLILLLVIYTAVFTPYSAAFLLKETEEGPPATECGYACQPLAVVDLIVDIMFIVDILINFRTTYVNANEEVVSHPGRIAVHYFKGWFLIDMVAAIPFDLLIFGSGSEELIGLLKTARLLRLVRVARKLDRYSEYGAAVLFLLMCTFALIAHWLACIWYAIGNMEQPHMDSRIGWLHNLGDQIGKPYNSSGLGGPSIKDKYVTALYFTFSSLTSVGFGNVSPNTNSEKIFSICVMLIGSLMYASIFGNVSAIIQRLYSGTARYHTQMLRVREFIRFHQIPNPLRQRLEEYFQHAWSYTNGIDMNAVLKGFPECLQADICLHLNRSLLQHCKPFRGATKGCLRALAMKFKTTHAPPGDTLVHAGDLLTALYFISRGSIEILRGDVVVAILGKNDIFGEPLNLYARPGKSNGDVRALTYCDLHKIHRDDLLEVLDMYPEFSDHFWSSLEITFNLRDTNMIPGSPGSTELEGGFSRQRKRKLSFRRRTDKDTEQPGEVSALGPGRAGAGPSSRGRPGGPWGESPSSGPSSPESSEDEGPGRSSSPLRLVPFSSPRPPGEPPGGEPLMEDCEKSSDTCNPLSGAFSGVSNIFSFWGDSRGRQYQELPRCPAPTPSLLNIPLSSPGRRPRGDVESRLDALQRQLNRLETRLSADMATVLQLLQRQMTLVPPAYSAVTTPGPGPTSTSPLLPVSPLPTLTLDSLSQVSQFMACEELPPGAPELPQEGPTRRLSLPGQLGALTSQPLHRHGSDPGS

`Nc1cc([N+](=O)[O-])ccc1O`: in assay [1], the Potency is > 92 µM (inactive). Besides, the Potency entry in assay [2], in [3], in assay [5], in assay [6], in assay [7] and in assay [8] was “inactive” each time. The Potency entry in assay [10] and in [12] was “inactive” each time. In assay [4], the molecule was classed as inactive. The max response in assay [9] is 32.9% and 36.8%. Besides, the activity change % (negative = inhibition) in assay [11] was 11.2% (inactive) and 4.34% (inactive).
For `CCCCC(CC)COC(=O)COc1ccc(Cl)cc1Cl` (stereo unspecified), the Potency in [1] was > 92 µM (inactive). Moreover, the Potency entry in assay [3], in assay [13], in [14], in assay [5], in assay [15] and in assay [6] was “inactive” throughout. The Potency result in assay [16], in [7] and in assay [8] was “inactive” each time. Further, in assay [17], the activation was -3.61% (inactive) and -5.37% (inactive).
Consider `Oc1ccc2c(c1)OCO2`, for which the Potency in assay [1] and in assay [18] was > 92 µM (inactive) throughout. For the same molecule, the Potency entry in assay [2], in [13], in assay [5], in [15], in assay [6] and in assay [16] was “inactive” throughout. The Potency entry in [8] and in [12] was “inactive” each time. For the same molecule, in assay [4], the molecule was called inactive. Besides, in assay [17], the activation is -0.95% (inactive). Further, the activity change % (negative = inhibition) in assay [11] is 5.85% (inactive).
`CCOC(=O)C1OC1c1ccccc1` (stereo unspecified): the Potency in assay [1] was > 92 µM (inactive). In addition, the Potency result in assay [2], in assay [3], in [14], in assay [15], in [6] and in assay [16] was “inactive” each time. Besides, the Potency result in assay [19], in assay [8] and in assay [10] was “inactive” throughout. In assay [9], the max response is -6.92%.
For the molecule `CCCCCCN`, the Potency in assay [1] and in assay [18] was > 92 µM (inactive) in each case. The Potency entry in assay [3], in [13], in assay [14], in assay [15], in [16] and in [19] was “inactive” throughout. Further, the Potency result in assay [7] and in assay [12] was “inactive” each time.
Regarding `OC1CCCCC1`, the Potency in assay [1] was > 92 µM (inactive). Besides, the Potency result in assay [3], in assay [14], in [15], in assay [16], in assay [19] and in assay [7] was “inactive” in each case. Besides, the Potency entry in [10] and in assay [12] was “inactive” in each case. In addition, the activation in assay [17] was -3.35% (inactive). Further, in [9], the max response turned out to be 23.6%. Also, the activity change % (negative = inhibition) in assay [11] is 4.86% (inactive).
Turning to `CC(=O)OCc1ccc2c(c1)OCO2`, the Potency in assay [1] and in assay [18] was > 92 µM (inactive) each time. Besides, the Potency result in assay [2], in assay [3], in assay [6], in assay [16], in assay [19] and in assay [7] was “inactive” each time. For the same molecule, the Potency result in assay [20], in [8] and in assay [12] was “inactive” each time. For the same molecule, the activity change % (negative = inhibition) in assay [11] is -11.5% (inactive).
Regarding `CCN(CC)c1ccc2c(C)cc(=O)oc2c1`, the Potency in assay [1] is > 92 µM (inactive). Also, the Potency result in assay [14], in [5], in assay [6], in assay [16], in assay [19] and in [7] was “inactive” each time. In addition, in [10], the Potency result was “inactive”.
Turning to `CC(=O)OC1CC(C)OC(C)O1` (stereo unspecified), the Potency in [1] and in assay [18] was > 92 µM (inactive) each time. Further, the Potency result in assay [2], in [14], in assay [5], in assay [15], in assay [20] and in assay [8] was “inactive” each time. In addition, in [10], the Potency entry was “inactive”. Moreover, the molecule was classed as inactive in assay [4]. The max response in [9] is -8.33% and -2.28%. The activity change % (negative = inhibition) in assay [11] was -11% (inactive) and -10.6% (inactive).
As to `O=c1[nH]ncc2ccccc12`, in assay [1], the Potency was > 92 µM (inactive). Further, the Potency entry in [3], in assay [14], in [15], in [19], in assay [7] and in assay [8] was “inactive” in each case. Moreover, in assay [12], the Potency entry is “inactive”. The outcome in assay [4] was inactive. In addition, the activity change % (negative = inhibition) in assay [11] is -18.2% (inactive).
